Results on three compounds are retold here after PubChem BioAssay (EPA / NIEHS).

Calls of active or inactive are those of the source. How the source made its calls: active means hit-call score of the fitted dose curve at least 0.9, where 1 is the maximum; inactive means score below 0.9.

The target of assay [1] is Bile acid receptor (Homo sapiens) (UniProt Q96RI1). Briefly: ATG_IR1_CIS: Attagene CIS-FACTORIAL HepG2 Assay for human Nuclear Receptor Subfamily 1 Group H Member 4 (NR1H4), IR1 submotif (AID 2282946). As to conditions: IR1 reporter transcription, actives raise or lower the signal. In outline: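 HepG2 cells transiently transfected with multiplexed cis-element reporter units read endogenous transcription factor activity. After 24 h compound exposure, reporter mRNA was quantified by RT-PCR, fluorescent labelling, HpaI digestion and capillary electrophoresis; bidirectional fitting versus DMSO baseline.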

The nature of assay [2]: ATG_ISRE_CIS: Attagene CIS-FACTORIAL HepG2 Assay for human Interferon Regulatory Factor 1 (IRF1) binding to an Interferon-Stimulated Response Element (ISRE) (AID 2282948). The settings on record: HepG2 ISRE cis-reporter (Attagene), mRNA transcription readout; actives raise or lower the signal. The method in brief:
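Endogenous transcription factor activity read as reporter transcript abundance via RT-PCR and capillary electrophoresis. HepG2 cells transiently transfected, 24 h chemical exposure. Gain or loss fitted against DMSO baseline.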

Assay [3] in a line: ATG_M_32_CIS: Attagene CIS-FACTORIAL HepG2 Assay for M32 Transcription Factor (Internal Marker) (AID 2282949).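 Further: background control marker of the multiplexed CIS panel rather than a real target.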 As to conditions: HepG2 Attagene cis-factorial M32 reporter, mRNA; actives raise or lower the signal. In outline: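 Transient MRTU transfection of HepG2; 24 h compound treatment; TriZol RNA, oligo(dT) RT, reporter PCR, 6-FAM primer extension, HpaI cut, CE. Gain/loss of signal vs DMSO.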

A short description of assay [4]: ATG_M_06_CIS: Attagene CIS-FACTORIAL HepG2 Assay for M06 Transcription Factor (Internal Marker) (AID 2282950). As to conditions: HepG2 Attagene CIS-FACTORIAL M06 internal marker reporter; actives raise or lower the signal. In outline: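 Serves as a background control readout. Transfected HepG2 exposed to compounds for 24 h, then reporter transcripts quantified by fluorescent RT-PCR and capillary electrophoresis. Both directions fitted against DMSO baseline.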

In assay [5] the target is Hypoxia-inducible factor 1-alpha (Homo sapiens) (UniProt Q16665). Briefly: ATG_HIF1a_CIS: Attagene CIS-FACTORIAL HepG2 Assay for human Hypoxia Inducible Factor 1 (HIF1A) (AID 2282951). As to conditions: HepG2 Attagene cis-factorial HIF1a reporter transcription; actives raise or lower the signal. In outline:
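HepG2, transient cis-reporter library, 24 h dosing. RNA → RT (oligo dT) → PCR → 6-FAM primer extension → HpaI → CE. Bidirectional curve fit vs DMSO.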

The target in assay [6] is Hepatocyte nuclear factor 6 (Homo sapiens) (UniProt Q9UBC0). Briefly: ATG_HNF6_CIS: Attagene CIS-FACTORIAL HepG2 Assay for human Hepatocyte Nuclear Factor 6 (HNF6) (AID 2282952). The settings on record: HepG2 Attagene cis-factorial HNF6 reporter transcription; actives raise or lower the signal. In outline:
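Endogenous factor activity read in transiently transfected HepG2 via promoter-regulated reporter transcripts. RNA harvested 24 h post-dosing, reverse-transcribed, PCR-amplified, FAM-labelled, HpaI-digested and resolved by capillary electrophoresis; fitted in both directions against DMSO.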

In assay [7] the target is Heat shock factor protein 1 (Homo sapiens) (UniProt Q00613). Briefly: ATG_HSE_CIS: Attagene CIS-FACTORIAL HepG2 Assay for human Heat Shock Transcription Factor 1 (HSE) (AID 2282953). The settings on record: HepG2 HSE cis-reporter, Attagene RNA transcription; actives raise or lower the signal. The method in brief:
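Endogenous transcription factor activity in transiently transfected HepG2, read as reporter mRNA by RT-PCR with fluorescent capillary electrophoresis after 24 h. Gain or loss of signal fitted versus DMSO baseline.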

Assay [8] in a line: ATG_MRE_CIS: Attagene CIS-FACTORIAL HepG2 Assay for human Metal Responsive Element (MRE) (AID 2282954). As to conditions: HepG2 MRE cis-reporter transcription, Attagene multiplex; actives raise or lower the signal. The method in brief: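 Multiplexed cis-reporter assay in human HepG2 liver cells, 24 h incubation with test chemical. Reporter transcripts measured by RT-PCR and capillary electrophoresis; values from bidirectional curve fitting versus DMSO.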

For assay [9], the target named is Paired box protein Pax-6 (Homo sapiens) (UniProt P26367). The experiment in a line: ATG_Pax6_CIS: Attagene CIS-FACTORIAL HepG2 Assay for human Paired Box 6 (PAX6) (AID 2282956). As to conditions: HepG2 CIS-FACTORIAL PAX6 reporter transcription, RNA readout; actives raise or lower the signal. In outline:
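Read-out is reporter transcript level, measured by RT-PCR with fluorescent primer extension and capillary electrophoresis after 24 h dosing of transfected HepG2 cells. Activity in either direction fitted relative to DMSO control.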

Assay [10] can be described thus: ATG_PXRE_CIS: Attagene CIS-FACTORIAL HepG2 Assay for human Pregnane X Receptor Element (PXRE) (AID 2282957). The settings on record: HepG2 Attagene CIS-FACTORIAL PXRE reporter, mRNA; actives raise or lower the signal. In outline:
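Reporter transcripts under endogenous PXR-responsive cis-regulation quantified from total RNA of transfected HepG2 cells 24 h post-dosing, via RT-PCR with fluorescent primer extension and capillary electrophoresis. Gain or loss of signal fitted against DMSO baseline.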

The nature of assay [11]: ATG_RORE_CIS: Attagene CIS-FACTORIAL HepG2 Assay for human RAR-related Orphan Receptor Element (RORE) (AID 2282959). As to conditions: HepG2 Attagene cis-factorial RORE reporter, mRNA; actives raise or lower the signal. In outline:
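Multiplexed reporter assay measuring mRNA induction from a cis promoter element in transiently transfected HepG2 cells after 24 h treatment. Detection via RT-PCR and capillary electrophoresis fluorescence; DMSO serves as baseline.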

The nature of assay [12]: ATG_Sox_CIS: Attagene CIS-FACTORIAL HepG2 Assay for human SRY-box transcription factor (SOX) (AID 2282960). The settings on record: HepG2 Attagene cis-factorial SOX reporter, mRNA; actives raise or lower the signal. In outline:
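Cells were transfected with reporter constructs under cis-regulatory promoters, then exposed to chemicals for 24 h. Reporter transcripts were quantified by fluorescence after RT-PCR and capillary electrophoresis; activity was fitted in both directions against DMSO.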

The target of assay [13] is Transcription factor Sp1 (Homo sapiens) (UniProt P08047). Briefly: ATG_Sp1_CIS: Attagene CIS-FACTORIAL HepG2 Assay for human Specificity Protein 1 (Sp1) (AID 2282961). The settings on record: HepG2 Sp1 cis-reporter transcription, actives raise or lower the signal. The method in brief:
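Measures mRNA induction of an Sp1-linked reporter in HepG2 cells 24 h post-dosing. Multiplexed reporters read by RT-PCR and capillary electrophoresis; DMSO serves as negative control and baseline.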

Assay [14] can be described thus: ATG_SREBP_CIS: Attagene CIS-FACTORIAL HepG2 Assay for human Sterol Regulatory Element Binding (SREBP) (AID 2282962). As to conditions: HepG2 Attagene cis-factorial SREBP reporter, mRNA; actives raise or lower the signal. The method in brief: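 Endogenous SREBP activity read as cis-element-driven reporter transcript in transiently transfected HepG2, 24 h post-dosing; quantified via RT-PCR plus capillary electrophoresis of fluorescent fragments. Gain or loss of signal fitted relative to DMSO baseline.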

The target of assay [15] is Signal transducer and activator of transcription 3 (Homo sapiens) (UniProt P40763). The experiment in a line: ATG_STAT3_CIS: Attagene CIS-FACTORIAL HepG2 Assay for human Signal Transducer and Activator of Transcription 3 (STAT3) (AID 2282963). The settings on record: HepG2, Attagene cis-factorial STAT3 reporter transcription; actives raise or lower the signal. In outline:
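Cis-factorial format: endogenous transcription factors in HepG2 drive transfected reporter units. After 24 h treatment, reporter RNA was reverse-transcribed, amplified, FAM-labelled and HpaI-digested before CE analysis; activity scored in both directions against DMSO.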

Assay [16] can be described thus: ATG_TA_CIS: Attagene CIS-FACTORIAL HepG2 Assay for human TA Basal Promoter (AID 2282964). As to conditions: HepG2 Attagene CIS-factorial TA basal promoter reporter; actives raise or lower the signal. The method in brief:
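Background-control readout: TA basal promoter reporter mRNA, fitted in both directions relative to DMSO. Measured by RT-PCR and capillary electrophoresis 24 hours after treating HepG2 human liver cells transiently carrying multiplexed cis-regulated reporter constructs.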

Assay [17] in a line: ATG_TCF_b_cat_CIS: Attagene CIS-FACTORIAL HepG2 Assay for human T-Cell-Factor with beta-catenin (TCF/b-cat) (AID 2282965). As to conditions: HepG2 TCF/beta-catenin cis-reporter transcription, actives raise or lower the signal. In outline:
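Endogenous transcription factor activity is captured through cis-promoter reporter constructs transiently introduced into human HepG2 liver cells. Induced reporter mRNA is measured after 24 h and fitted bidirectionally relative to DMSO.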

Assay [18] in a line: ATG_GRE_CIS: Attagene CIS-FACTORIAL HepG2 Assay for human Glucocorticoid Response Elements (GRE) (AID 2282947). The settings on record: HepG2 GRE cis-reporter, Attagene multiplex mRNA; actives raise or lower the signal. In outline:
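Multiplexed cis-reporter mRNA induction, HepG2, 24 h post-dose. RT-PCR, FAM-labelled, HpaI-digested amplicons by CE. Bidirectional fit vs DMSO.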

The nature of assay [19]: ATG_PPRE_CIS: Attagene CIS-FACTORIAL HepG2 Assay for human Peroxisome Proliferator-activated Response Element (PPRE) (AID 2282958). As to conditions: HepG2 PPRE cis-element reporter, Attagene transcription factor profiling; actives raise or lower the signal. The method in brief: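 Transcript-level reporter induction in transfected HepG2 cells after 24 h chemical exposure, quantified by fluorescence from RT-PCR products separated by capillary electrophoresis.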

Assay [20] is described as follows: ATG_PBREM_CIS: Attagene CIS-FACTORIAL HepG2 Assay for human Phenobarbital-responsive Enhancer Module (PBREM) (AID 2282955). As to conditions: HepG2 PBREM cis-reporter, Attagene multiplexed transcription; actives raise or lower the signal. The method in brief: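 HepG2, transient MRTU transfection, 24 h dosing; RNA → oligo(dT) RT → PCR → 6-FAM extension → HpaI → CE. Bidirectional fit vs DMSO.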

Sequence of Signal transducer and activator of transcription 3 (Homo sapiens) (P40763 whole entry, looked up): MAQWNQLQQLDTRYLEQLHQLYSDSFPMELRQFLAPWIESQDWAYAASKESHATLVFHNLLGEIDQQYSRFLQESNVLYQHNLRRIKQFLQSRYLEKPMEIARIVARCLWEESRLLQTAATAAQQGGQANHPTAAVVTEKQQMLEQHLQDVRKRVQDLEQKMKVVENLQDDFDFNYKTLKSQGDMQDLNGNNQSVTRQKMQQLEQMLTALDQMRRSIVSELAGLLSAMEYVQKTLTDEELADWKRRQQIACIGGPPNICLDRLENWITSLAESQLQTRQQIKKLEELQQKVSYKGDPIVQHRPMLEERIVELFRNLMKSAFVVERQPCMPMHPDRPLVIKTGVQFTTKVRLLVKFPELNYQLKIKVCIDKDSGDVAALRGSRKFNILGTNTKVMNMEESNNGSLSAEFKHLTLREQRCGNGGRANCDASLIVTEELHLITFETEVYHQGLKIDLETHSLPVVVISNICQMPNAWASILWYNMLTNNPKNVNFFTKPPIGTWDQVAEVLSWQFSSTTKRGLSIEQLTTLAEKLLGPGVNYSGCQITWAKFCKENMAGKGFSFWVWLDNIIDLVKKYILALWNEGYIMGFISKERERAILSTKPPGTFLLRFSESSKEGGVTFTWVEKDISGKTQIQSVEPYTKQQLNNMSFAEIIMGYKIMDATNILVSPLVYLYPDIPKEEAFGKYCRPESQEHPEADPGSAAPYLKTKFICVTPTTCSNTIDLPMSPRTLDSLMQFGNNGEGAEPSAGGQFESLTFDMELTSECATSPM
Sequence of Hepatocyte nuclear factor 6 (Homo sapiens) (Q9UBC0 whole entry, looked up): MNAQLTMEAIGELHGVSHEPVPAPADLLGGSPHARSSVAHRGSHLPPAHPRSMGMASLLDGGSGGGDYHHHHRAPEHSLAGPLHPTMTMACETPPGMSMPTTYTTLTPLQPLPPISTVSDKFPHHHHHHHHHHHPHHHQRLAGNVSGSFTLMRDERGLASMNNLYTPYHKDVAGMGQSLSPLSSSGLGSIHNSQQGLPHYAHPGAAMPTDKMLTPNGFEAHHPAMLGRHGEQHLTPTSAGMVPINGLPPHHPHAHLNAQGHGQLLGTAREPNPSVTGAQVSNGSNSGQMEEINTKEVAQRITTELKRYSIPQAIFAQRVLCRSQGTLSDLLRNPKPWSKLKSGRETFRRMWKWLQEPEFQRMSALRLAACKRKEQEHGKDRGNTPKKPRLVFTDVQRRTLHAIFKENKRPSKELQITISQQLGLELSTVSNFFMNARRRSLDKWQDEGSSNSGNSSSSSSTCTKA
Sequence of Paired box protein Pax-6 (Homo sapiens) (P26367 whole entry, looked up): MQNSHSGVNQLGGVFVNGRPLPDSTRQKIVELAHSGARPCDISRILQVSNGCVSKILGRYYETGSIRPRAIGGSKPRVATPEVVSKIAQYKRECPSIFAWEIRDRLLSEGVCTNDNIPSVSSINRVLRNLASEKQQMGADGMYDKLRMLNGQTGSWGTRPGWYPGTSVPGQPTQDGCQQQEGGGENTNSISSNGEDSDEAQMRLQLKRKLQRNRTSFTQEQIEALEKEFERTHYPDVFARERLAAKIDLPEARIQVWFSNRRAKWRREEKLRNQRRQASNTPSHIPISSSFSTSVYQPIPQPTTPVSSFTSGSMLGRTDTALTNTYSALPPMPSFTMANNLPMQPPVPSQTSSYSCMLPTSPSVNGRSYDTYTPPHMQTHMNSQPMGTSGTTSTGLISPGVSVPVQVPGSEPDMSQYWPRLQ
Sequence of Heat shock factor protein 1 (Homo sapiens) (Q00613 whole entry, looked up): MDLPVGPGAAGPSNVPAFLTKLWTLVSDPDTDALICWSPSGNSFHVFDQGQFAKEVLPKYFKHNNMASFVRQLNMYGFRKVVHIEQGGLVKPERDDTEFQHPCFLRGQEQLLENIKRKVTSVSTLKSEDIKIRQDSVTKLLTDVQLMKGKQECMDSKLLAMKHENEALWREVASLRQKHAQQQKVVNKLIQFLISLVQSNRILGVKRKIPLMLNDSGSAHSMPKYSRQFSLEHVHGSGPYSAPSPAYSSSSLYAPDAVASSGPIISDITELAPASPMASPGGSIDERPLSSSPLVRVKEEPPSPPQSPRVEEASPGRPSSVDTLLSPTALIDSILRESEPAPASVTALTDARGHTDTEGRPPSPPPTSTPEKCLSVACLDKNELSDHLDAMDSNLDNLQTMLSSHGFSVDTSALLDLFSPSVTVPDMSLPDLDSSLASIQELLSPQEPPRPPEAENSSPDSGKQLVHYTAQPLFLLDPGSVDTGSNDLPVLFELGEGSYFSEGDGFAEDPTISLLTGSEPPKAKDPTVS
Sequence of Transcription factor Sp1 (Homo sapiens) (P08047 whole entry, looked up): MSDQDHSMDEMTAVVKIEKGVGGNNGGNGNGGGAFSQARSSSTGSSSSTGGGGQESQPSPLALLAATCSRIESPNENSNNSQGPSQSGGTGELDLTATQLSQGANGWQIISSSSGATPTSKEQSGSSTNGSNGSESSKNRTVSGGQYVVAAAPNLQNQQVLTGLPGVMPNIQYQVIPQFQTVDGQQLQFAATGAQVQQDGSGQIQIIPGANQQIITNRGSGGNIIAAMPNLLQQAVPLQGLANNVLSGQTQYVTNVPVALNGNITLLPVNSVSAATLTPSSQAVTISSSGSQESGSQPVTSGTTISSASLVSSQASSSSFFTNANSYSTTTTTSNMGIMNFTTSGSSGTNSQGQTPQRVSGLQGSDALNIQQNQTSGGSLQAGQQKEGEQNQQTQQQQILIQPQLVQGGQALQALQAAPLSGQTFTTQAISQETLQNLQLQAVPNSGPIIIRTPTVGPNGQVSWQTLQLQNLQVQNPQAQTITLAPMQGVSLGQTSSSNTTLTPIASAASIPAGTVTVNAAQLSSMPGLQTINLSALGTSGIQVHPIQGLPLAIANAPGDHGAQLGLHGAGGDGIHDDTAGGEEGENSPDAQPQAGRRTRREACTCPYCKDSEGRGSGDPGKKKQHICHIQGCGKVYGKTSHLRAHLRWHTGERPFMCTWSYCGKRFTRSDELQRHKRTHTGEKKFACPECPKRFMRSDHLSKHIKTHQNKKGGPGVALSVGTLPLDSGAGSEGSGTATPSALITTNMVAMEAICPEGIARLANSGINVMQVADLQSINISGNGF
Sequence of Hypoxia-inducible factor 1-alpha (Homo sapiens) (Q16665 whole entry, looked up): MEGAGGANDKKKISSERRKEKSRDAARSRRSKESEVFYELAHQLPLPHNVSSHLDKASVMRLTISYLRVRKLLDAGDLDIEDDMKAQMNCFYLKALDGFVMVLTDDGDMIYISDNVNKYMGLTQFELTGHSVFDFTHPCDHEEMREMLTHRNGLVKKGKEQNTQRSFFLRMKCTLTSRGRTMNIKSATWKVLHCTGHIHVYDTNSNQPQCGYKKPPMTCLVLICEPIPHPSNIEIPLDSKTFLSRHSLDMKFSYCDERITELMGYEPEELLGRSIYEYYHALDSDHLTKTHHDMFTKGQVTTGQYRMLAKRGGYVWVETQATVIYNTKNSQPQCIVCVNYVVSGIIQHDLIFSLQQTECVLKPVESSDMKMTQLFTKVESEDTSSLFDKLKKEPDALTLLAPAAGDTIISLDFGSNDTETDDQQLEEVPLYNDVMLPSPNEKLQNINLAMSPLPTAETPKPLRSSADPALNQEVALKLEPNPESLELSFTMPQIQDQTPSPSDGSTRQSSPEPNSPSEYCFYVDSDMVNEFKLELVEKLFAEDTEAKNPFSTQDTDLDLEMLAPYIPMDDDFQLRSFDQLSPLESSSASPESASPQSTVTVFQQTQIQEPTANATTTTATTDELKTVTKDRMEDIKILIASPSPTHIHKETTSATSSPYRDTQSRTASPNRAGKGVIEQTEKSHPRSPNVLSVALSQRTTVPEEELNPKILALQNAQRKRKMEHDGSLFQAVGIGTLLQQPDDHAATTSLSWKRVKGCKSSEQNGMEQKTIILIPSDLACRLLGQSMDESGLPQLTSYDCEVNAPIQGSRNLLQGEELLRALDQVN
Sequence of Bile acid receptor (Homo sapiens) (Q96RI1 whole entry, looked up): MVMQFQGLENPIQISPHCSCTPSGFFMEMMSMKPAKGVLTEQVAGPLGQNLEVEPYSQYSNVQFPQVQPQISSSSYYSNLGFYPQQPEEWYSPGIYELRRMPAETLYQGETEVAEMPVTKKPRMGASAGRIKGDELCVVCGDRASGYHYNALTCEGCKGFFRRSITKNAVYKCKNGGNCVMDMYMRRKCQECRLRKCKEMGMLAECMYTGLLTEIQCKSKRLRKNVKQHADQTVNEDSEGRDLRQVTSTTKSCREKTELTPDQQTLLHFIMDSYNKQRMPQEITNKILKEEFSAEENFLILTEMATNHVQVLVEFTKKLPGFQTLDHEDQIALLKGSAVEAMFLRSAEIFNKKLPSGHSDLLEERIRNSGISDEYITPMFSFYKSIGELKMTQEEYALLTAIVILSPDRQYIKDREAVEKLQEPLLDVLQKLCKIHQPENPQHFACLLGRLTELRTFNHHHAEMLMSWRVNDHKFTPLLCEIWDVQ

In the case of `CNCCO`, the compound was called inactive in assay [1], in assay [2], in assay [3], in [4], in [5] and in assay [6]. Also, the result in [7], in [8], in [9], in assay [10], in assay [11] and in assay [12] was inactive. Further, the compound was called inactive in assay [13], in assay [14], in assay [15], in assay [16] and in assay [17].
For the compound `C#C[C@]1(O)CC[C@H]2[C@@H]3CCC4=Cc5oncc5C[C@]4(C)[C@H]3CC[C@@]21C`, the AC50 (as a rule, the midpoint of the concentration-response curve, whichever way the signal moves) in assay [1] is 23.5 µM (active); in [6], 60.9 µM (active); in assay [7], 58.2 µM (active); in assay [8], 27.3 µM (active); in assay [9], 20.1 µM (active); in [10], 8.09 µM (active). For the same compound, the concentration at half-maximal activity (AC50) was 61.3 µM (active) in assay [12], 57.6 µM (active) in assay [13], 14.8 µM (active) in [14] and 22 µM (active) in assay [17]. In addition, the result in [18], in assay [3], in assay [4], in assay [19], in assay [11] and in [15] was inactive.
Consider `C=CC(C)(CCC=C(C)C)OC=O` (configuration not stated), for which the outcome in assay [18], in assay [2], in assay [3], in assay [4], in [5] and in [6] was inactive. Further, the call in [7], in assay [8], in assay [20], in [9], in assay [19] and in [11] was inactive. The compound was classed as inactive in [12], in assay [13], in [14], in assay [15], in assay [16] and in assay [17]. Moreover, the AC50 in assay [10] is 24.8 µM (active).
